# Source: PubChem BioAssay (NCATS)
# “And” between values parts separate entries of the source, which are not always exact repeats. Equal values may be shown once. Results filed as inconclusive are left out. A call without a number means that no potency is given here. Where a structure was tested more than once in an assay, its records may differ in their call. The source made the active and inactive calls. Unless noted, calls come from the whole dose curve; as a rule, active = well fitted curve in the direction sought with a large enough effect; inconclusive = small, poorly fitted or top-dose-only effect, or another doubt; inactive = no such curve, though single readings can be large; an effect the other way counts as inactive or inconclusive.
# Assays:
# [1] = NCATS anti-infectives library activity on HEK293 viability as a counter-qHTS vs the C. elegans viability qHTS (AID 1745854)
# In short: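 CellTiter-Glo luminescence, read on a CCD imager, scored viability of HEK293 cells after 24 hr compound exposure at 37C. Library tested in several concentrations, 1:5 steps, up to 41.7 uM; digitonin served as control.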
# [2] = biological target: Glutathione peroxidase 1 (Homo sapiens) (UniProt P07203); assay: Primary qHTS Assay for Inhibitors of Recombinant Selenoprotein Glutathione Peroxidase 1 (GPX1) (AID 1845191); note: nearly all actives have a fitted effect of over 65% in size
# Sequence of Glutathione peroxidase 1 (Homo sapiens) (P07203 whole entry, looked up): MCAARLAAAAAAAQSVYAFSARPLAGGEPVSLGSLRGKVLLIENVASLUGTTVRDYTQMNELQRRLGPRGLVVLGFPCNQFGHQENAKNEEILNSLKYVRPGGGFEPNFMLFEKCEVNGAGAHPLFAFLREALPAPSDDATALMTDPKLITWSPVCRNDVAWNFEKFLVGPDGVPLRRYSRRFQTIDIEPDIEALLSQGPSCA
# In short: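 GR-coupled readout: NADPH consumption tracked by fluorescence, ex 340/em 450 nm, at t=0 and after 15 min at RT. Final mix 10 nM GPX1, 1 mM GSH, 0.5 mM CHP, 0.5 mM NADPH, 100 nM GR, 0.01% BSA, following 30 min enzyme–compound preincubation.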
# [3] = biological target: Phospholipid hydroperoxide glutathione peroxidase GPX4 (Homo sapiens) (UniProt P36969); assay: Primary qHTS Assay for Inhibitors of Recombinant Selenoprotein Glutathione Peroxidase 4 (GPX4) (AID 1845192); note: nearly all actives have a fitted effect of over 65% in size
# Sequence of Phospholipid hydroperoxide glutathione peroxidase GPX4 (Homo sapiens) (P36969 whole entry, looked up): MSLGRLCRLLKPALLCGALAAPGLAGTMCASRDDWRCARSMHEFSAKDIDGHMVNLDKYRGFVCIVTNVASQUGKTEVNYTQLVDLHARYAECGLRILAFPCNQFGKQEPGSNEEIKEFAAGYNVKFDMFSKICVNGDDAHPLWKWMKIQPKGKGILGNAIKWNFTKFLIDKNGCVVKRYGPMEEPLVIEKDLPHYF
# In short: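 Steps: GPX4 plus compound, 30 min RT; add GR/GSH/NADPH master mix; start with cumene hydroperoxide; read 340/450 nm fluorescence at 0 and 15 min. Finals were 200 nM GPX4, 1 mM GSH, 0.5 mM CHP, 0.5 mM NADPH, 100 nM GR.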
# [4] = biological target: Metallo-beta-lactamase type 2 (Klebsiella pneumoniae) (UniProt C7C422); assay: qHTS to identify inhibitors of the New Delhi Metallo-beta-lactamase (NDM): assay validation screen against the NCATS LOPAC Collection (AID 1794843);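 note: nitrocefin turnover by NDM-1 measured as 485 nm absorbance at plateau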
# Sequence of Metallo-beta-lactamase type 2 (Klebsiella pneumoniae) (C7C422 whole entry, looked up): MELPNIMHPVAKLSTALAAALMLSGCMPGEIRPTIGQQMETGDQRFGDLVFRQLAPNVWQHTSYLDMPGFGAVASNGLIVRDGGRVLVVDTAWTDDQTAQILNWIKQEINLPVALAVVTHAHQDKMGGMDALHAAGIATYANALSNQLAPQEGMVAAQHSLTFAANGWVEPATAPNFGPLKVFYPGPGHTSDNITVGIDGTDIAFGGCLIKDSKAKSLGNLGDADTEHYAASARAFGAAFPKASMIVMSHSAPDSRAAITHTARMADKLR
# In short: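 NDM-1 at 2 nM final in 50 mM HEPES pH 7.0, 1 uM ZnSO4, 0.01% Tween20, preincubated with LOPAC compounds pinned in DMSO; 50 uM nitrocefin (stock) added. Hydrolysis read as absorbance at 485 nm in the plateau phase.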
# [5] = biological target: Catechol O-methyltransferase (Homo sapiens) (UniProt P21964); assay: Confirmatory Screen for Target Class Profiling of Small Molecule Inhibitors of Methyltransferases (AID 1745852); conditions: MTase-Glo luminescence, SAH detection, recombinant enzyme; measured here: COMT max response; stronger effect = lower value
# Sequence of Catechol O-methyltransferase (Homo sapiens) (P21964 whole entry, looked up): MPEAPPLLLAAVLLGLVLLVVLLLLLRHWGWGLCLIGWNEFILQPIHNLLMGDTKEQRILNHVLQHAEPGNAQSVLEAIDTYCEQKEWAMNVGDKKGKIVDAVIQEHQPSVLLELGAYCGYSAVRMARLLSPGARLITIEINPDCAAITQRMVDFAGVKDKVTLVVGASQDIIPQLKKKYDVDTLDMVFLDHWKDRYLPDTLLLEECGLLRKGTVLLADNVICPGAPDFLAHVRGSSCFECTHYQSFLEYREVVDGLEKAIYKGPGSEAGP
# [6] = biological target: Guanidinoacetate N-methyltransferase (Homo sapiens) (UniProt Q14353); assay: as above; conditions: MTase-Glo luminescence, SAH detection, recombinant enzyme; at 57.3 µM (top of the series)
# [7] = biological target: Nicotinamide N-methyltransferase (Homo sapiens) (UniProt P40261); assay: as above; conditions: MTase-Glo luminescence, SAH detection, recombinant enzyme; measured here: NNMT max response; stronger effect = lower value
# Sequence of Nicotinamide N-methyltransferase (Homo sapiens) (P40261 whole entry, looked up): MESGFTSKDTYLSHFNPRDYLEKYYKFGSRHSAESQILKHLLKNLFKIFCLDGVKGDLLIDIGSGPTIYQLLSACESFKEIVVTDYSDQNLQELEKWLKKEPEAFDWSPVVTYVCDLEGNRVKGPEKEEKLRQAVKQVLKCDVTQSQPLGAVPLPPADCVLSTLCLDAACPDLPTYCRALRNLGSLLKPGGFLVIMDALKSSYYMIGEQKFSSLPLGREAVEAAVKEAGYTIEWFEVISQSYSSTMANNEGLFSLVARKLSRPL
# [8] = biological target: Phenylethanolamine N-methyltransferase (Homo sapiens) (UniProt P11086); assay: as above; conditions: MTase-Glo luminescence, SAH detection, recombinant enzyme; measured here: PNMT max response; stronger effect = lower value
# Sequence of Phenylethanolamine N-methyltransferase (Homo sapiens) (P11086 whole entry, looked up): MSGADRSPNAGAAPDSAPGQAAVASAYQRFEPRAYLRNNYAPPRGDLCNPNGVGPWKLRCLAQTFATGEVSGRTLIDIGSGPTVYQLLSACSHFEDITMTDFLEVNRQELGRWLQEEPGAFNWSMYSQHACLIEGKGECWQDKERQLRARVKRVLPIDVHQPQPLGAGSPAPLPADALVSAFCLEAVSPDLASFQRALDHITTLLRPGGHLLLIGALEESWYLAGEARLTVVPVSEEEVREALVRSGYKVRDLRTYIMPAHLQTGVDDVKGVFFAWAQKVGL
# [9] = biological target: Rap guanine nucleotide exchange factor 3 (Homo sapiens) (UniProt O95398); assay: Confirmatory qHTS for antagonist of cAMP-regulated guanine nucleotide exchange factor 3 (EPAC1) (AID 1645880); note: nearly all actives have a fitted effect of over 55% in size; note: potency is the fitted concentration of half-maximal effect
# Sequence of Rap guanine nucleotide exchange factor 3 (Homo sapiens) (O95398 whole entry, looked up): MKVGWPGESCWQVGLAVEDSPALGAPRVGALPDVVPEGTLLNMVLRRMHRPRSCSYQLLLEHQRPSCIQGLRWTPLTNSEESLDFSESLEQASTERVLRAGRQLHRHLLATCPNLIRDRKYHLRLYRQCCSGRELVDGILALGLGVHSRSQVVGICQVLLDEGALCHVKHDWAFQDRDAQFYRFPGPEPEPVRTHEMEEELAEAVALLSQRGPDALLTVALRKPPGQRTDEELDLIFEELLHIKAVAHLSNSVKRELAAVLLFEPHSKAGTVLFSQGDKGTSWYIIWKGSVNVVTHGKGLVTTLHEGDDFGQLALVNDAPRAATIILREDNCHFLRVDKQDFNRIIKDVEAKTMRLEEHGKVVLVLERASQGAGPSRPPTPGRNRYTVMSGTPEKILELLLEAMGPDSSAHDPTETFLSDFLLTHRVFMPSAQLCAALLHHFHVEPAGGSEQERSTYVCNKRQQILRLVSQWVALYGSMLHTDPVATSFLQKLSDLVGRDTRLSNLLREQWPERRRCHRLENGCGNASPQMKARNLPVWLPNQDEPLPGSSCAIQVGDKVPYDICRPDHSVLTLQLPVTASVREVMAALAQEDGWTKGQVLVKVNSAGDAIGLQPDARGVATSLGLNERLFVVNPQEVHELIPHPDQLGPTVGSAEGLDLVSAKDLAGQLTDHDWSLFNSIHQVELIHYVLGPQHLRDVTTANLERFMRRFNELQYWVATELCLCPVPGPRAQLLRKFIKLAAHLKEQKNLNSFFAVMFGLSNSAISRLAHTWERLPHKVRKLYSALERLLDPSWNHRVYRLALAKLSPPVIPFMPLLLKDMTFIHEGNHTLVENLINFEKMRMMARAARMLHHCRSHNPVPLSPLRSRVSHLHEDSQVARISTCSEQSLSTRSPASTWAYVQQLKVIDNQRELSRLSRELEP
# In short: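 Released BODIPY-GDP fluoresces less than Rap1-bound BODIPY-GDP; the signal is followed at 480/540 nm at 5-min intervals over 30 min, after 5 min at room temperature. Reactions contain 100 nM EPAC1, 250 nM RAP1B-BODIPY-GDP and 50 uM GDP; results are normalized to ATA and DMSO.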
# [10] = biological target: Rap guanine nucleotide exchange factor 3 (Homo sapiens) (UniProt O95398); assay: Confirmatory qHTS for agonist of cAMP-regulated guanine nucleotide exchange factor 3 (EPAC1) (AID 1645881);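 note: EPAC1 catalysed release of BODIPY-GDP from Rap1B seen as fluorescence loss; nearly all actives have a fitted effect of over 75% in size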
# [11] = biological target: Rap guanine nucleotide exchange factor 4 (Homo sapiens) (UniProt Q8WZA2); assay: Confirmatory qHTS for agonist of cAMP-regulated guanine nucleotide exchange factor 4 (EPAC2) (AID 1645884);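 note: nucleotide exchange releases bodipy-GDP from Rap1 and this lowers its fluorescence; nearly all actives have a fitted effect of over 65% in size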; note: potency is the fitted concentration of half-maximal effect
# Sequence of Rap guanine nucleotide exchange factor 4 (Homo sapiens) (Q8WZA2 whole entry, looked up): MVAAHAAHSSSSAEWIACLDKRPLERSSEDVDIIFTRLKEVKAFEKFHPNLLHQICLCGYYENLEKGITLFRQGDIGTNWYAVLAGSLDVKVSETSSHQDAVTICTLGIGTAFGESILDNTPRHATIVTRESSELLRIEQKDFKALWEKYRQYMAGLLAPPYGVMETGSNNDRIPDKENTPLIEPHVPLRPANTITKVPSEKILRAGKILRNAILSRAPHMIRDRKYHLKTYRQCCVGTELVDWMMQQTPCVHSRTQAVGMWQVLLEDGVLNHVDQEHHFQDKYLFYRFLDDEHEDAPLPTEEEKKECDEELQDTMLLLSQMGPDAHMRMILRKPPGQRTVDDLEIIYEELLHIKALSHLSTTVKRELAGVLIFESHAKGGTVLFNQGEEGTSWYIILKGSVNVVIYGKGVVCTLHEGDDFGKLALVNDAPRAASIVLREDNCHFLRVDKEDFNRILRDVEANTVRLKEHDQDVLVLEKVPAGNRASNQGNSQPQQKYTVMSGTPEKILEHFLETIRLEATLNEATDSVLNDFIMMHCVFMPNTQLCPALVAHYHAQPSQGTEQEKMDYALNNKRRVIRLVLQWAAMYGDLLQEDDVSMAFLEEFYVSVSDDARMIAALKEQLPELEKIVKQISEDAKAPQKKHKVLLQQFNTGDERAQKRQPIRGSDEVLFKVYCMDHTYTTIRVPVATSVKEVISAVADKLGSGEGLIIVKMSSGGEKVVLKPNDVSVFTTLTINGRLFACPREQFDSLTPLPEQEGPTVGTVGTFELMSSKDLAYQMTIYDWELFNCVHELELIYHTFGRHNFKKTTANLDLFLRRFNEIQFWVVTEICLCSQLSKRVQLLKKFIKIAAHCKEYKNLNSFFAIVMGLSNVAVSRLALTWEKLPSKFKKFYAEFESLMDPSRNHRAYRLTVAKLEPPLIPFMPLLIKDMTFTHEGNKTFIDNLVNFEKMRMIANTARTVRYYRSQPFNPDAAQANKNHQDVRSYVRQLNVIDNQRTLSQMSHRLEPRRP
# [12] = biological target: Rap guanine nucleotide exchange factor 3 (Homo sapiens) (UniProt O95398); assay: Counterscreen qHTS for antagonist of cAMP-regulated guanine nucleotide exchange factor 3 (EPAC1) (AID 1645888)
# In short: (§1)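 Rap1B–BODIPY-GDP (250 nM) with 50 uM GDP; compounds pin-transferred to 9.74 nM–152 uM final (activator) or from 7.32 nM upwards (inhibitor). Fluorescence Ex/Em 480/540 nm read at 5 and 30 min, then after adding cAMP or buffer, at room temperature.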
# [13] = NCATS anti-infectives library activity on the primary C. elegans qHTS viability assay (AID 1745855; calls by dose curve; note: potency is the fitted concentration of half-maximal effect)
# In short: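 Titration-based screen in worms: eggs hatched overnight in M9, L1 larvae fed TOP10 capsules in S medium with compound, incubated 21 °C for 7 days; fluorescent objects gated by size and intensity at days 0, 3 and 7.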
# [14] = Viability counterscreen for antagonist of constitutive androstane receptor (CAR) against the NCATS DSHEA and TCM libraries (AID 1794837);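 note: compound exposure lasted 24 h before viability reading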
# In short: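 Cells: HepG2 line carrying CYP2B6 reporter and hCAR, seeded and attached 5 h. Then pin-transferred test substances plus agonist CITCO at 48 uM final; 24 h incubation; fluorogenic viability reagent, 1 h.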
# [15] = Viability counterscreen for agonist of constitutive androstane receptor (CAR) against the NCATS DSHEA and TCM libraries (AID 1794838);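 note: HepG2 cells with CYP2B6 reporter and hCAR plus 0.75 µM PK11195 antagonist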
# In short: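 Cell health was measured as CellTiter-Fluor signal in HepG2-CYP2B6-hCAR cells treated for 24 h with substances alongside the hCAR antagonist PK11195 (0.75 uM final).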
# [16] = biological target: Nuclear receptor subfamily 1 group I member 3 (Homo sapiens) (UniProt Q14994); assay: Primary qHTS for agonist of constitutive androstane receptor (CAR) against the NCATS DSHEA and TCM libraries (AID 1794839);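 note: HepG2 cells expressing human CAR with a CYP2B6 reporter plus PK11195 antagonist; luciferase reporter luminescence read with ONE-Glo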
# Sequence of Nuclear receptor subfamily 1 group I member 3 (Homo sapiens) (Q14994 whole entry, looked up): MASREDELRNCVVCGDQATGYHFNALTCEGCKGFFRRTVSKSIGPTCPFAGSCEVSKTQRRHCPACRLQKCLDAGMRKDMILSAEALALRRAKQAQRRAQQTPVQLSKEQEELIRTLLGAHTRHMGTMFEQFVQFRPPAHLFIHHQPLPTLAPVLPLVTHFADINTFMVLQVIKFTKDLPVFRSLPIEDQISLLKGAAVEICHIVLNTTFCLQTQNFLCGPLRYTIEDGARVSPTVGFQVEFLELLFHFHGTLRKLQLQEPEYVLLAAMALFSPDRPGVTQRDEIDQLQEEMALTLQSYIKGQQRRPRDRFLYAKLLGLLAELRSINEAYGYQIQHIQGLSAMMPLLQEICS
# In short: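 qHTS, agonist mode: HepG2-CYP2B6-hCAR, 2,500 cells/well, 5 h attach; cpds + PK11195 0.75 µM final; 24 h, 37 °C, 5% CO2. Readouts: CellTiter-Fluor (405/540 nm), then ONE-Glo luminescence.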
# [17] = HepG2 viability counterscreen (readout 2: ATP content) against the NCATS DSHEA and TCM libraries (AID 1794840)
# In short: (§2)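 Same wells read twice: first fluorescence from cleaved GF-AFC substrate (25 uM final, 30 min, 37C) for live-cell protease, then CellTiter-Glo luminescence after 30 min at room temperature for ATP. HepG2 cells were exposed ~24 h to substances.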
# [18] = HepG2 viability counterscreen (readout 1: protease activity) against the NCATS DSHEA and TCM libraries (AID 1794841);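 note: cells exposed to compounds for about 24 h before the protease read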
# In short: as §2
# [19] = biological target: Rap guanine nucleotide exchange factor 4 (Homo sapiens) (UniProt Q8WZA2); assay: Confirmatory qHTS for antagonist of cAMP-regulated guanine nucleotide exchange factor 4 (EPAC2) (AID 1645885); note: nearly all actives have a fitted effect of over 25% in size; note: potency is the fitted concentration of half-maximal effect
# [20] = biological target: Rap guanine nucleotide exchange factor 3 (Homo sapiens) (UniProt O95398); assay: Counterscreen qHTS for agonist of cAMP-regulated guanine nucleotide exchange factor 3 (EPAC1) (AID 1645889); note: nearly all actives have a fitted effect of over 40% in size
# In short: as §1
smiles,measurement,setting,value
CC[C@@H](CO)NCCN[C@@H](CC)CO,Potency,[1],inactive
same,Potency,[2],inactive
same,Potency,[3],inactive
C1CCc2nnnn2CC1,outcome,[4],inactive
same,Potency,[2],inactive
same,Potency,[3],inactive
CC(O)(P(=O)(O)O)P(=O)(O)O,"activity change, negative = cytotoxicity",[1],0.883% [at 8.35 µM] (inactive)
same,Potency,[2],inactive
same,Potency,[3],inactive
CC[C@H](C)C(=O)O[C@H]1CCC=C2C=C[C@H](C)[C@H](CC[C@@H]3C[C@@H](O)CC(=O)O3)[C@H]21,activity,[5],-80.2%
same,"activity change, negative = inhibition",[6],-3.09%
same,activity,[7],-8.02%
same,activity,[8],-5.04%
same,outcome,[4],inactive
same,Potency,[2],inactive
same,Potency,[3],inactive
O=C(Nc1ccc(Oc2ccc(Cl)cc2)c(Cl)c1)c1cc(I)cc(I)c1O,Potency,[9],30.1 µM (active)
same,outcome,[10],inactive
same,Potency,[11],inactive
same,outcome,[12],inactive
CC1(C)O[C@@H]2[C@@H](CO[C@@]3(COS(N)(=O)=O)OC(C)(C)O[C@@H]23)O1,Potency,[1],inactive
same,Potency,[13],inactive
same,Potency,[2],inactive
same,Potency,[3],inactive
O=c1ccc2ccccc2o1,Potency,[1],inactive
same,Potency,[13],inactive
same,outcome,[14],inactive
same,outcome,[15],inactive
same,outcome,[16],inactive
same,outcome,[17],inactive
same,outcome,[18],inactive
same,Potency,[3],inactive
C#C[C@]1(OC(C)=O)CC[C@H]2[C@@H]3CCC4=C[C@@H](OC(C)=O)CC[C@@H]4[C@H]3CC[C@@]21C,Potency,[9],inactive
same,outcome,[10],inactive
same,Potency,[11],inactive
same,Potency,[19],inactive
same,Potency,[2],inactive
same,Potency,[3],inactive
NC(=NCCCCCCN=C(N)/N=C(\N)Nc1ccc(Cl)cc1)/N=C(\N)Nc1ccc(Cl)cc1,activity,[5],-5.42%
same,"activity change, negative = inhibition",[6],0.888%
same,activity,[7],-51.5%
same,activity,[8],-67.4%
same,Potency,[13],11.5 µM (active)
same,Potency,[3],inactive
C/C=C/c1ccc(OC)cc1,outcome,[14],inactive
same,outcome,[15],inactive
same,outcome,[16],inactive
same,outcome,[17],inactive
same,outcome,[18],inactive
same,Potency,[2],inactive
same,Potency,[3],inactive
Cc1cc(N)c2cc(NC(=O)Nc3ccc4nc(C)cc(N)c4c3)ccc2n1,Potency,[9],25 µM (active)
same,Potency,[11],25.1 µM (active)
same,Potency,[19],35 µM (active)
C=CCc1ccc(O)c(OC)c1,outcome,[14],inactive
same,outcome,[15],inactive
same,outcome,[16],inactive
same,outcome,[17],inactive
same,outcome,[18],inactive
same,Potency,[2],inactive
same,Potency,[3],inactive
C[n+]1c2cc(N)ccc2cc2ccc(N)cc21 (tested in a mixture with another compound),Potency,[9],inactive
same,Potency,[19],inactive
same,Potency,[3],inactive
CCCCCCc1ccc(O)cc1O,outcome,[10],inactive
same,Potency,[11],inactive
same,Potency,[19],39.3 µM (active)
same,Potency,[2],inactive
same,Potency,[3],inactive
CCCn1c(=O)[nH]c(=O)c2[nH]cnc21,outcome,[4],inactive
same,Potency,[2],inactive
same,Potency,[3],inactive
COc1cccc2c1C(=O)c1c(O)c3c(c(O)c1C2=O)C[C@@](O)(C(=O)CO)C[C@@H]3O[C@H]1C[C@H](N)[C@H](O)[C@H](C)O1,Potency,[13],23 µM (active)
same,Potency,[3],inactive
CC(=O)Oc1ccc2c(c1)CC[C@@H]1[C@@H]2CC[C@]2(C)[C@@H](O)CC[C@@H]12,Potency,[9],inactive
same,outcome,[10],inactive
same,Potency,[11],inactive
same,Potency,[19],inactive
same,Potency,[2],inactive
same,Potency,[3],inactive
CCCCCCCCCCCCCCCCOP(=O)([O-])OCC[N+](C)(C)C,"activity change, negative = cytotoxicity",[1],-18.3% [at 8.35 µM] (inactive)
same,outcome,[13],inactive [at 8.33 µM]
same,Potency,[2],inactive
same,Potency,[3],inactive
O=C1OC(c2ccc(O)cc2)(c2ccc(O)cc2)c2ccccc21,Potency,[9],inactive
same,outcome,[10],inactive
same,Potency,[11],inactive
same,Potency,[19],24.8 µM (active) and 27.8 µM (active)
same,Potency,[2],inactive
same,Potency,[3],inactive
COc1ccc(/C=C/C(=O)c2ccc(OC)cc2OC)cc1,outcome,[10],inactive
same,Potency,[11],inactive
same,Potency,[19],15.6 µM (active) and inactive
same,outcome,[12],inactive
same,Potency,[20],inactive
c1ccc(-c2ccc(C(c3ccccc3)n3ccnc3)cc2)cc1 (stereo unspecified),Potency,[9],inactive
same,outcome,[10],inactive
same,Potency,[11],inactive
same,Potency,[19],13.9 µM (active) and inactive
same,outcome,[12],inactive
same,Potency,[20],inactive
same,Potency,[2],inactive
same,Potency,[3],inactive
CCCCc1nc(Cl)c(CO)n1Cc1ccc(-c2ccccc2-c2nn[nH]n2)cc1,Potency,[1],inactive
same,Potency,[2],inactive
same,Potency,[3],inactive
CC(C)(C)CC(C)(C)c1ccc(OCCOCC[N+](C)(C)Cc2ccccc2)cc1,activity,[5],-13.4%
same,"activity change, negative = inhibition",[6],-8.7%
same,activity,[7],-59.7%
same,activity,[8],-7.81%
same,Potency,[2],inactive
same,Potency,[3],inactive
C/C=C(/C(=C/C)c1ccc(O)cc1)c1ccc(O)cc1,Potency,[9],inactive
same,outcome,[10],inactive
same,Potency,[11],inactive
same,Potency,[19],22.1 µM (active)
same,"activity change, negative = inhibition",[19],-2.47% [at 12.7 µM] (inactive)
same,"activity change, negative = inhibition",[12],-9.27% [at 30.8 µM] (inactive)
same,Potency,[2],inactive
same,Potency,[3],inactive
CC(=O)Oc1ccc(C(c2ccc(OC(C)=O)cc2)c2ccccn2)cc1,Potency,[9],inactive
same,outcome,[10],inactive
same,Potency,[11],inactive
same,Potency,[19],inactive and 44.1 µM (active)
same,Potency,[2],inactive
same,Potency,[3],inactive
